21 molecules from PubChem BioAssay can be followed below.

Values joined by “and” are separate entries in the source; they are usually repeats but may differ in a detail not shown here. Equal values may be shown once. Active and inactive are the calls of the source.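 How the source made its calls, unless noted: active means compounds whose cell count with miR-34 switched on is under 0.7 times the count with it off; inactive means the rest.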

For experiment [1], the system named is Aerobactin synthetase IucA (Klebsiella pneumoniae). In words: IucA aerobactin synthetase inhibitors, biochemical, Tocris library, absorbance (AID 1345561; call rule not given here;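 further: 100% = enzyme without compound and 0% = no enzyme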). Conditions: purified IucA enzyme assay, absorbance (OD) read-out; stronger effect = lower value;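 tested at 8 µM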.
The nature of experiment [2]: sensitizers of A549 cells to miR-34 induction, primary screen, imaging, A549 dox-inducible miR-34, nuclei and caspase counts (AID 1347080). The following applies: A549 miR-34 inducible, Hoechst nuclei count, 48 h.
The nature of experiment [3]: viability rescue of complex I mutant cybrids, primary screen, cell-based, galactose medium, ATP luminescence (AID 1645843;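 active means z-score of at least 1.8 in each of two replicates, scored against plate mean and spread of sample wells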;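 further: positive z means more ATP and so rescue of galactose-driven cybrid death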). Conditions: complex I mutant cybrid cells, 72 h, stronger effect = higher value.
[4] abbreviates: stronger effect = lower value, cell number ratio, induced over uninduced.
Setting [5] is: measured here: relative caspase fold change +Dox/-Dox.
The mark [6] stands for this setting: measured here: total cells with miR-34 induction, stronger effect = lower value.
The mark [7] stands for this setting: measured here: total cells without miR-34 induction.

As a reminder, the remaining activity is the signal under treatment as a percentage of the control signal. In the case of `CN(CCOc1ccc(CC(Nc2ccccc2C(=O)c2ccccc2)C(=O)O)cc1)c1ccccn1` (stereo unspecified), the remaining activity in experiment [1] is 103% (inactive). Also, the fold change in experiment [2] (setting [4]) is 0.954 (inactive); in experiment [2] (setting [5]), 1.08. Besides, the cell count is 7420 in experiment [2] (setting [6]) and 7780 in experiment [2] (setting [7]). Further, in experiment [3], the z-score is 1.48 (inactive).

On to `COC(=O)C(Cc1ccc(OCCn2c(=O)sc3cc(C(=O)c4ccccc4)ccc32)cc1)C(=O)OC`, for which the remaining activity in experiment [1] is 104% (inactive). Also, the fold change in experiment [2] (setting [4]) is 0.909 (inactive); in experiment [2] (setting [5]) it was 1.26. Besides, the cell count in experiment [2] (setting [6]) is 8190; in experiment [2] (setting [7]), 9020. The z-score in experiment [3] was -0.89 (inactive).

With `O=S(=O)(NCCCCCCc1ccccc1)c1cccc2c(Cl)cccc12`, the remaining activity in experiment [1] is 101% (inactive). In addition, the fold change in experiment [2] (setting [4]) was 0.934 (inactive); in experiment [2] (setting [5]) it was 0.599. Also, the results for the cell count in experiment [2] (setting [6]) and in experiment [2] (setting [7]) were 8620 and 9230, respectively. The z-score in experiment [3] was -1.14 (inactive).

Consider `CC(C)c1ccc(C(=O)c2cccs2)c(SCCCCCCCCN(C)C)n1`, for which the remaining activity in experiment [1] was 107% (inactive). The fold change in experiment [2] (setting [4]) is 1.16 (inactive); in experiment [2] (setting [5]), 1.04. The cell count in experiment [2] (setting [6]) amounted to 3590; in experiment [2] (setting [7]), 3100. For the same molecule, in experiment [3], the z-score was -1.04 (inactive).

In the case of `CC(=O)N(O)[C@@H]1c2cc(C#N)ccc2OC(C)(C)[C@H]1O`, the remaining activity in experiment [1] was 89.1% (inactive). The fold change is 0.882 (inactive) in experiment [2] (setting [4]) and 2.17 in experiment [2] (setting [5]). The cell count is 8800 in experiment [2] (setting [6]) and 9980 in experiment [2] (setting [7]). The z-score in experiment [3] was 0.655 (inactive).

Take `O=C(Nc1c(-c2cccs2)nc2ccccn12)c1ccc(Cl)cc1`: the remaining activity in experiment [1] is 108% (inactive). Further, the fold change in experiment [2] (setting [4]) was 0.889 (inactive); in experiment [2] (setting [5]), 0.893. In addition, the cell count in experiment [2] (setting [6]) came out at 8490; in experiment [2] (setting [7]), 9560. Moreover, the z-score in experiment [3] is 1.35 (inactive).

As to `NC(=NCCc1ccc(I)cc1)SCCCC1CNCN1` (stereo unspecified), the remaining activity in experiment [1] was 98% (inactive). In addition, the results for the fold change in experiment [2] (setting [4]) and in experiment [2] (setting [5]) were 1.01 (inactive) and 0.754, respectively. Also, the cell count in experiment [2] (setting [6]) is 6720; in experiment [2] (setting [7]), 6680. Besides, the z-score in experiment [3] was -0.645 (inactive).

Regarding `CCCCC(=O)NCCc1c(Cc2ccccc2)[nH]c2ccccc12`, in experiment [1], the remaining activity was 108% (inactive). The fold change in experiment [2] (setting [4]) is 0.933 (inactive); in experiment [2] (setting [5]), 0.702. The cell count in experiment [2] (setting [6]) was 6310; in experiment [2] (setting [7]), 6770. Further, in experiment [3], the z-score is 0.26 (inactive).

Consider `CCOc1ccccc1O[C@H](c1ccccc1)[C@H]1CNCCO1` (racemic), for which the remaining activity in experiment [1] is 119% (inactive). The fold change in experiment [2] (setting [4]) is 0.937 (inactive); in experiment [2] (setting [5]) it was 0.923. In addition, the cell count in experiment [2] (setting [6]) is 7740; in experiment [2] (setting [7]) it was 8260. For the same molecule, in experiment [3], the z-score is -0.36 (inactive).

Take `CC(C)SC(=N)N`: the remaining activity in experiment [1] was 92% (inactive). Also, the fold change in experiment [2] (setting [4]) is 0.945 (inactive) and 0.931 (inactive); in experiment [2] (setting [5]), 0.992 and 1.03. Moreover, the cell count in experiment [2] (setting [6]) is 5980 and 8810; in experiment [2] (setting [7]), 6320 and 9460. Also, the z-score in experiment [3] was 0.865 (inactive).

Take `Nc1nc2c(ccc3ccccc32)s1`: the remaining activity in experiment [1] was 121% (inactive). In addition, the fold change was 0.908 (inactive) in experiment [2] (setting [4]) and 1.66 in experiment [2] (setting [5]). Also, the figures for the cell count in experiment [2] (setting [6]) and in experiment [2] (setting [7]) were 8670 and 9550, respectively. Besides, the z-score in experiment [3] is 0.415 (inactive).

Turning to `Nc1nc(NCCc2ccc(O)cc2)nc2nc(-c3ccco3)nn12`, the remaining activity in experiment [1] is 109% (inactive). Moreover, the fold change in experiment [2] (setting [4]) is 0.809 (inactive); in experiment [2] (setting [5]), 1.15. Further, the cell count in experiment [2] (setting [6]) was determined as 6780; in experiment [2] (setting [7]), 8380. In experiment [3], the z-score was -0.54 (inactive).

`CCS(=O)(=O)N(C)[C@H]1c2cc(C#N)ccc2OC(C)(C)[C@@H]1O`: the remaining activity in experiment [1] was 111% (inactive). Further, the fold change in experiment [2] (setting [4]) was 0.889 (inactive); in experiment [2] (setting [5]) it was 1.89. Besides, the cell count in experiment [2] (setting [6]) is 8640; in experiment [2] (setting [7]), 9720. In experiment [3], the z-score was 0.545 (inactive).

On to `c1ccc2nc(C3=NCCN3)cnc2c1`, for which the remaining activity in experiment [1] is 98.4% (inactive). For the same molecule, the fold change in experiment [2] (setting [4]) was 0.983 (inactive); in experiment [2] (setting [5]), 0.854. The figures for the cell count in experiment [2] (setting [6]) and in experiment [2] (setting [7]) were 9150 and 9300, respectively. Besides, the z-score in experiment [3] is 0.085 (inactive).

Take `C[C@@H](NCc1cc(Br)cc2[nH]c(=O)c(=O)[nH]c12)P(=O)(O)O`: the remaining activity in experiment [1] is 104% (inactive). Also, the fold change in experiment [2] (setting [4]) was 0.887 (inactive); in experiment [2] (setting [5]), 1.3. Moreover, the cell count in experiment [2] (setting [6]) was 8900; in experiment [2] (setting [7]) it was 10000. In experiment [3], the z-score was -0.07 (inactive).

For the molecule `FC(F)(F)c1cccc(-c2noc(-c3cc(-c4ccccc4)c(C(F)(F)F)s3)n2)c1`, the remaining activity in experiment [1] was 101% (inactive). In addition, the fold change in experiment [2] (setting [4]) was 0.966 (inactive) and 0.884 (inactive); in experiment [2] (setting [5]), 1.01 and 0.898. The cell count in experiment [2] (setting [6]) is 5830 and 8210; in experiment [2] (setting [7]), 6040 and 9290. In experiment [3], the z-score was 0.175 (inactive).

Take `CC1c2ccccc2CN1CC1=NCCN1` (stereo unspecified): the remaining activity in experiment [1] is 111% (inactive). For the same molecule, the fold change in experiment [2] (setting [4]) was 0.985 (inactive); in experiment [2] (setting [5]), 0.732. Further, the values for the cell count in experiment [2] (setting [6]) and in experiment [2] (setting [7]) were 8400 and 8530, respectively. For the same molecule, in experiment [3], the z-score was -0.515 (inactive).

On to `CNC(=O)[C@@H](Cc1ccccc1)N(C)C(=O)[C@@H](Cc1ccc2ccccc2c1)N(C)C(=O)/C=C/CC(C)(C)N`, for which, in experiment [1], the remaining activity is 99.8% (inactive). Also, the fold change in experiment [2] (setting [4]) was 1 (inactive); in experiment [2] (setting [5]), 0.957. Moreover, the cell count worked out at 9200 in experiment [2] (setting [6]) and 9170 in experiment [2] (setting [7]). In experiment [3], the z-score is -0.39 (inactive).

For `CC(=O)NCCc1c(Cc2ccccc2)[nH]c2ccccc12`, in experiment [1], the remaining activity was 105% (inactive). In addition, the figures for the fold change in experiment [2] (setting [4]) and in experiment [2] (setting [5]) were 1.03 (inactive) and 0.867, respectively. Moreover, the values for the cell count in experiment [2] (setting [6]) and in experiment [2] (setting [7]) were 7430 and 7230, respectively. In experiment [3], the z-score was 0.025 (inactive).

Regarding `c1ccc2oc(C3=NCCN3)cc2c1`, the remaining activity in experiment [1] was 116% (inactive). Further, the results for the fold change in experiment [2] (setting [4]) and in experiment [2] (setting [5]) were 0.904 (inactive) and 1.14, respectively. The cell count amounted to 8470 in experiment [2] (setting [6]) and 9370 in experiment [2] (setting [7]). For the same molecule, the z-score in experiment [3] is 0.405 (inactive).

Turning to `CCc1ccccc1OC[C@@H](O)CN[C@H]1CCCc2ccccc21`, the remaining activity in experiment [1] was 106% (inactive). Besides, the figures for the fold change in experiment [2] (setting [4]) and in experiment [2] (setting [5]) were 0.986 (inactive) and 0.799, respectively. Also, the cell count is 4870 in experiment [2] (setting [6]) and 4940 in experiment [2] (setting [7]). The z-score in experiment [3] is -0.74 (inactive).
